Most compounds without a hit are left out; they make up all but 2.4% or so of the library.
Cruzain inh Det = qHTS Assay for Promiscuous and Specific Inhibitors of Cruzain (with detergent); Cruzipain (Trypanosoma cruzi), P25779; purified cruzain, Z-FR-AMC fluorescence, 0.01% Triton; Potency, µM, for the others: max response, negative = inhibition, hits mostly inhibitors; 200,000 compounds, 0.43% hits; AID 1478, 2009;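 note: plate controls were neutral wells for no effect and buffer without enzyme for full effect; nearly all actives have a fitted effect of over 40% in size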
Target sequence (P25779 123-467 limits assumed): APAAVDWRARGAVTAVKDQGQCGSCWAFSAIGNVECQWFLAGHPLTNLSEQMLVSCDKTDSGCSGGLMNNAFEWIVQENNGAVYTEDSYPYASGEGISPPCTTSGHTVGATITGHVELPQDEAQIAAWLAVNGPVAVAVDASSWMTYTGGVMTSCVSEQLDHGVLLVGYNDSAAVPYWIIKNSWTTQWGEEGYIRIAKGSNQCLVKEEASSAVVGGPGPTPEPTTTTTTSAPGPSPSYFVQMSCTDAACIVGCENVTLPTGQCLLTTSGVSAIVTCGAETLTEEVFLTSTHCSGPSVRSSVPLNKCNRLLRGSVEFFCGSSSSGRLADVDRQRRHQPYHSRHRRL
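Steps: dispense cruzain (1.5 nM final) in acetate buffer pH 5.5 with DTT and 0.01% Triton X-100; pin-transfer compounds; incubate 15 min RT; add Z-FR-AMC (2 uM final); read fluorescence every 30 s, using the 60 s intensity change.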
Cruzain inh noDet = qHTS Assay for Promiscuous and Specific Inhibitors of Cruzain (without detergent) | Potency, µM, for inactives: max response, negative = inhibition, hits mostly inhibitors | Cruzipain (Trypanosoma cruzi), P25779 | 200,000 compounds, 2.3% hits | purified cruzain, Z-FR-AMC fluorescence, no detergent;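 note: plate controls were enzyme without inhibitor for no effect and buffer without enzyme for full effect; nearly all actives have a fitted effect of over 40% in size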
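Detergent-free condition (0.00005% Triton X-100) in acetate buffer pH 5.5 with DTT. 1.5 nM enzyme and compound were pre-mixed 15 min, then 2 uM Z-FR-AMC substrate added; reaction progress from fluorescence change between first and third reads (60 s).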
Starred values were filed as active, the others as inactive; ? = inconclusive. Calls come from the whole dose curve; as a rule, active = well fitted curve in the direction sought with a large enough effect; inconclusive = small, poorly fitted or top-dose-only effect, or another doubt; inactive = no such curve, though single readings can be large; an effect the other way counts as inactive or inconclusive. Potency is the fitted concentration of half-maximal effect.

SMILES	Cruzain inh Det	Cruzain inh noDet
c1ccc(Nc2ccccc2)cc1	-2%	0%
CCOc1ccccc1C(=O)NCC(=O)OCC(=O)c1ccc2c(c1)OCCO2	25µM*	?
Cc1cc(=O)n(Cc2ccc(F)cc2Cl)c2c1c(C)nn2-c1ccccc1	-3%	-4%
COc1cc(/C=N/Nc2nc(C)cc(C)n2)ccc1OC(=O)c1ccco1	-6%	6%
O=C(Nc1cc(C(F)(F)F)ccc1Cl)C(NCc1ccccc1)c1ccccc1 (stereo not drawn)	-5%	2%
COc1cc(OC)cc(C(=O)NC(=S)Nc2cc3oc4ccccc4c3cc2OC)c1	-5%	4µM*
CCNc1ncc2nc(-c3cccc(C#N)c3)c(=O)n(CCC#N)c2n1	-2%	14%
Cc1[nH]c2c(ccc3ccccc32)c1C1C(CCN)C1(C)C (stereo not drawn)	-2%	10µM*
Clc1nc2ccccc2cc1/C=N/Nc1nc2ccccc2[nH]1	28µM*	?
O=C(N[C@H]1CCCc2ccccc21)O[C@@H]1C(=O)c2cc(Br)ccc2O[C@H]1c1ccc2c(c1)OCO2	3%	-12%
O=C(Nc1ccc2nc(-c3ccco3)c(-c3ccco3)nc2c1)NC1CC1	8.9µM*	2.5µM*
CC(C)c1ccc(CNc2nc(-c3ccco3)nn2C(=O)c2ccc([N+](=O)[O-])cc2)cc1	-1%	-9%
CCCC(=O)Nc1nc(C)c(-c2csc(Nc3cc(OC)ccc3OC)n2)s1	-4%	-21%
COc1ccc(-c2nc3cc(C(C)C)ccc3o2)cc1NC(=O)COc1ccc(C)cc1C	-2%	8%
COc1cc(/C=N/NC(=O)COc2ccccc2C)ccc1OC(=O)c1cccs1	0%	-13%
CCOC(=O)c1ccc(NC(=O)c2ccc3c(c2)c(C)c(C)n3Cc2ccc(F)cc2)cc1	1%	7.9µM*
Cc1nc2ncnn2c(C)c1CCC(=O)NCc1ccccc1Cl	2%	6%
Cc1cccc(C)c1N=C1NN=C(c2ccccc2F)CS1	-6%	?
COC(=O)N1[C@H](C)C=C[C@]1(Cc1ccccc1)C(=O)NCc1ccc(N(C)C)cc1	5%	-3%
O=C(COC(=O)C(Cc1c[nH]c2ccccc12)NC(=O)c1ccc(Cl)cc1)c1ccc(Cl)cc1 (stereo not drawn)	-2%	?
N=c1oc2ccccc2cc1-c1nc2ccccc2c(=O)[nH]1	-4%	-6%
O=c1c2ccc(Cl)cc2[nH]c(=S)n1CCC1=CCCCC1	-1%	20µM*
O=C(Nc1cc(-c2nc3ccccc3s2)ccc1Cl)c1ccc2c(c1)OCO2	5%	?
CCOCCO	5%	4%
Cc1ccc(C(=O)Oc2cc(-c3ccc4c(c3)OCO4)cc(=O)c3c(C)oc(C)c23)cc1	-6%	?
SMILES	Cruzain inh Det	Cruzain inh noDet
Cc1cccc(-n2c(/C=C/c3c(C)[nH]c4ccccc34)nc3ccccc3c2=O)c1	0%	-3%
N#C/C(=C\c1ccc(-c2ccccc2Cl)o1)C(=O)Nc1nc2ccccc2s1	-5%	?
O=C(Cn1nc(-c2ccc(Cl)cc2)c2ccccc2c1=O)Nc1cccc(Br)c1	-3%	-8%
O=[N+]([O-])c1cccc2ccc(/C=C/c3ccc(F)cc3)nc12	-6%	-10%
Br/C(=N\Nc1nn[nH]n1)c1ccncc1	2%	13%
O=C1OC(=O)c2c(Cl)c(Cl)c(Cl)c(Cl)c21	4%	3%
CCc1ccc(CNC(=O)c2ccc3c(c2)c(C)c(C)n3Cc2ccccc2)cc1	2%	32µM*
CCn1c(C)cc(/C=C2\SC(=O)N(CC(=O)Nc3ccc(C)c(C)c3)C2=O)c1C	0%	16µM*
COc1ccc2[nH]cc(CCNc3nc(-c4ccc(C(=O)N(C)C)cc4)nc4ccccc34)c2c1	-4%	-4%
C[C@@H]1c2ccccc2Cn2cc3c(c21)C(=O)c1cccc(OP(=O)(O)OCc2ccccc2)c1C3=O	1%	9%
COc1ccc(OC/C(O)=C(\C#N)c2nc3ccccc3[nH]2)cc1	-1%	25µM*
O=C(CCN1CCN(c2ccccc2F)CC1)c1ccc(Br)cc1	14µM*	?
COc1ccc(CCNC(=O)Cn2c(=O)c3cccn3c3ccc(F)cc32)c(OC)c1	0%	4%
Cc1ccc(Cl)cc1NC(=O)c1oc2ccc(S(=O)(=O)N(C)C3CCCCC3)cc2c1C	1%	-14%
CN(C(=O)Cn1cc(S(=O)(=O)N2CCN(c3ccccc3F)CC2)c2ccccc2c1=O)c1ccc(Cl)cc1	-4%	-29%
O=C(CSc1ncnc2scc(-c3ccc(Cl)cc3)c12)NCc1ccc2c(c1)OCO2	-1%	?
O=c1c(-c2cc(F)cc(F)c2)nc2cncnc2n1C1CC1	-4%	-7%
O=C1CCCC2C3CC(CN12)C1CCCCN1C3 (stereo not drawn)	1%	2%
Cc1[nH]c2c(Cl)cccc2c1CCN	5%	5%
O=C(COC(=O)c1cc([N+](=O)[O-])ccc1NCc1ccccc1)NCc1ccccc1Cl	-5%	-84%
Cc1cc(=O)oc2c(CN(CC(C)C)CC(C)C)c(O)ccc12	25µM*	?
Cc1ccc(-c2csc(-c3c(N)c(C(=O)c4ccc5c(c4)OCO5)n4ccccc34)n2)cc1C	-3%	3.2µM*
CCc1ccc(NCc2cc3cc4c(cc3n(CC(=O)Nc3cccc(OC)c3)c2=O)OCO4)cc1	-5%	25µM*
N#CC(=NCCO)C1=C(O)c2ccccc2C1=O	2%	-2%
CNC(=S)N/N=C/c1cc(C)n(-c2ccc(Cl)c(Cl)c2)c1C	-9%	32µM*
SMILES	Cruzain inh Det	Cruzain inh noDet
C=CCOC(C)=O	4%	0%
CC(C)c1ccc(-c2c(C#N)c(N)nc(SCC(=O)N3CCCCC3)c2C#N)cc1	4%	25µM*
COCCn1c(=O)cnc2cnc(Oc3ccc(OC)cc3)nc21	-2%	-8%
O=C(NCCc1ccc(Cl)cc1)C1CCN(Cc2cc3ccccc3n2Cc2ccccc2)CC1	-7%	-17%
CC(=O)Nc1nc2ccccc2n1CCOc1ccccc1	0%	-7%
C=C(C)[C@@H]1CCC2(C(=O)O)CC[C@]3(C)[C@H](CC[C@@H]4[C@@]5(C)CCC(=O)C(C)(C)[C@@H]5CC[C@]43C)[C@@H]12 (stereo partly drawn)	2%	5µM*
COc1ccc2nc(SCC(N)=O)[nH]c2c1	1%	-8%
Cc1ccc(CNC(=O)c2ccc3c(c2)c(C)c(C)n3Cc2ccc(Cl)cc2)o1	-1%	?
COc1ccc(-c2csc(-c3c(N)c(C(=O)c4ccccc4)n4ccccc34)n2)cc1OC	-3%	-12%
CC1=C(C(=O)Nc2cccnc2)C(c2ccc(Cl)cc2)n2nc(SCc3ccccc3)nc2N1 (stereo not drawn)	-1%	8%
O=C(Nc1ccc2oc(-c3ccc4ccccc4c3)nc2c1)c1cc(Cl)ccc1Cl	-1%	5µM*
CC(=O)c1ccc(NC(=O)C2CCN(S(=O)(=O)c3ccc4c(c3)CCCN4C(=O)C3CCC3)CC2)cc1	1%	0%
CCOCCCNC(=O)Cn1ncc2c([nH]c3ccc(C)cc32)c1=O	-3%	-6%
O=C(CCCn1c(=O)c2sccc2n(Cc2c(F)cccc2Cl)c1=O)NCc1ccccc1	3%	-20%

Compound activity from PubChem BioAssay.
